{"source": "PubChem BioAssay (EPA / NIEHS)", "note": "Results filed as inconclusive are left out. The source made the active and inactive calls. Rule for the calls: active = hit-call score of the fitted dose curve at least 0.9, where 1 is the maximum; inconclusive = response in the unintended direction; inactive = score below 0.9."}
{"molecular_target": "human Thyroid hormone Receptor beta (TRb), THRB (gene 7068) (UniProt P10828)", "sequence (P10828 whole entry, looked up)": "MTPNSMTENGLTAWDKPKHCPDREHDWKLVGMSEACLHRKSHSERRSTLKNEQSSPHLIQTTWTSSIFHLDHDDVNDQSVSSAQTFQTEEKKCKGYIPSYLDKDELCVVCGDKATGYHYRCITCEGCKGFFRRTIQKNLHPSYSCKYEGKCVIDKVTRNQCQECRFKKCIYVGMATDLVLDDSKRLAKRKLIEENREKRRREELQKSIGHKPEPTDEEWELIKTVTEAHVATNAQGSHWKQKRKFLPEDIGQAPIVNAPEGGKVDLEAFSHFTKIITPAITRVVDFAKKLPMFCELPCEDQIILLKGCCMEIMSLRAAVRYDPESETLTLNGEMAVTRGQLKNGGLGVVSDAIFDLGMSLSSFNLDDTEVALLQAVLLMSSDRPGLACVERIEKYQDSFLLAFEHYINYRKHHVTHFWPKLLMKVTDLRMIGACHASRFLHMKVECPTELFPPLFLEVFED", "experiment": "ATG_hTRb_XSP1: Attagene TRANS-FACTORIAL Multi-Species (XSP1) HepG2 Assay for human Thyroid hormone Receptor beta (TRb) (AID 2283808)", "method": "ATG_XSP1_multi-species_TRANS is a cell-based, multiplexed assay created by modifying the existing Attagene TRANS-FACTORIAL system to include a panel of nuclear receptors from some or all the following species: human (Homo sapiens), mouse (Mus musculus), frog (Xenopus laevis), zebrafish (Danio rerio), chicken (Gallus gallus), and turtle (Chrysemys picta). The ECOTOX-FACTORIAL format uses HepG2, a human liver cell line, with measurements taken at 24 hours after chemical dosing in a 24-well plate. Xsp1 included 3 nM 6-alpha-fluorotestosterone to partially stimulate the androgen receptor.ATG_hTRb_XSP1 is one of 29 assay components measured or calculated from the ATG_XSP1_multi-species_TRANS assay. It is designed to make measurements of mRNA induction, a form of inducible reporter, as detected with fluorescence intensity signals by Reverse transcription polymerase chain reaction (RT-PCR) and Capillary electrophoresis technology.The assay endpoint ATG_hTRb_XSP1 was analyzed in the positive analysis fitting direction relative to DMSO as the negative control and baseline of activity. Using a type of inducible reporter, measures of mRNA for gain-of-signal activity can be used to understand the reporter gene at the transcription factor-level as they relate to the gene TR. Furthermore, this assay endpoint can be referred to as a primary readout, because this assay has produced multiple assay endpoints where this one serves a reporter gene function. To generalize the intended target to other relatable targets, this assay endpoint is annotated to the nuclear receptor intended target family, where the subfamily is non-steroidal.\nHuman liver HepG2 cells are transiently transfected with multiple reporter transcription units (MRTUs) in 6-well plates using FuGene 6 reagent (Roche; 3 ml FuGene/1 mg DNA). The MRTU constructs are regulated by a cis-regulating element (promoter). […] A major difference between the CIS and TRANS system is that in CIS activities of endogenous TFs are measured, whereas the TRANS assay evaluates changes in activities of exogenous, chimeric NR-Gal4 proteins. […] At the end of 24 hour incubation, total RNA was isolated using TriZol reagent (Invitrogen). The isolated RNA is then reverse-transcribed using oligo(dT) primer and Mo-MLV reverse transcriptase (Invitrogen) with DNAse I (Ambion) treatment for 30 min. The one-tenth of the produced cDNA was amplified by PCR using Taq DNA polymerase (Invitrogen) and two reporter sequence-specific primers. The PCR products were fluorescently labeled by primer extension with 6-arboxyfluorescein (6-FAM) 5'-labeled reporter sequence-specific primer (2 min at 95 C, 20 s at 68 C and 10 min at 72 C) and these products were digested with 5U of HpaI (New England Biolabs) for 2h at 37 C. The fragments were purified using Qiaquick PCR columns (Qiagen), analyzed on an ABI 3130xL genetic analyzer (Applied Biosystems) with peak positions identified by using a set of X-rhodamine (ROX)-labeled MapMarker1000 molecular weight standards (BioVentures). The raw capillary electrophoresis data was processed using Attagraph software (Attagene)."}
{"smiles": "CCCCOC(=O)c1ccccc1C(=O)OCCCC", "outcome": "inactive"}
{"smiles": "CO/C=C(/C(=O)OC)c1ccccc1Oc1cc(Oc2ccccc2C#N)ncn1", "outcome": "inactive"}
{"smiles": "C=CC1(C)OC(=O)N(c2cc(Cl)cc(Cl)c2)C1=O", "note": "(stereo not given)", "AC50": "67.6 µM (active)"}
{"smiles": "CCCCNC(=O)OCC#CI", "outcome": "inactive"}
{"smiles": "CCCCC(CC)COC(=O)c1ccccc1C(=O)OCC(CC)CCCC", "note": "(stereo not given)", "AC50": "100 µM (active)"}
{"smiles": "CCOP(=S)(OCC)SCn1c(=O)oc2cc(Cl)ccc21", "outcome": "inactive"}
{"smiles": "COc1ccc(C(c2ccc(OC)cc2)C(Cl)(Cl)Cl)cc1", "outcome": "inactive"}
{"smiles": "CCCN(CCC)c1c([N+](=O)[O-])cc(S(N)(=O)=O)cc1[N+](=O)[O-]", "AC50": "9.26 µM (active)"}
{"smiles": "COC(=O)N(OC)c1ccccc1COc1ccn(-c2ccc(Cl)cc2)n1", "AC50": "3.33 µM (active)"}
{"smiles": "C#CCOS(=O)OC1CCCCC1Oc1ccc(C(C)(C)C)cc1", "note": "(stereo not given)", "outcome": "inactive"}
